Assay [1] in a line: A CellTox Green Cytotoxicity Assay to monitor cytotoxicity in HEK293 cells - 32 hour (AID 1224881). Also: nearly all actives have a fitted effect of over 40% in size. The procedure, abridged: (§1)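 HEK293 cells, 600/well, were preincubated 5 hours and then exposed to compounds at 37 C for up to 40 hours. A cell-impermeant cyanine dye staining dead-cell DNA was read by fluorescence at 0, 8, 16, 24, 32 and 40 h time points.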
Assay [2] in a line: A CellTox Green Cytotoxicity Assay to monitor cytotoxicity in HepG2 cells - 0 hour (AID 1224882). Also: nearly all actives have a fitted effect of over 35% in size. The essentials: (§2)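 HepG2 cells, 600/well, preincubated 5 h with CellTox Green dye, then exposed to Tox21 compounds in DMSO at 37 C for up to 40 h. Dead-cell DNA fluorescence read at the indicated time point.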
Assay [3] can be described thus: A CellTox Green Cytotoxicity Assay to monitor cytotoxicity in HepG2 cells - 32 hour (AID 1224883). Also: nearly all actives have a fitted effect of over 50% in size. The procedure, abridged:
as §2

Assay [4] in a line: A CellTox Green Cytotoxicity Assay to monitor cytotoxicity in HEK293 cells - 8 hour (AID 1224884). Also: nearly all actives have a fitted effect of over 35% in size. The essentials:
as §1

The nature of assay [5]: qHTS RealTime-Glo MT Cell Viability Assay in HepG2 cells - 16 hour (AID 1224885). Also: nearly all actives have a fitted effect of over 50% in size. The essentials: (§3)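 HepG2 cells (600/well) were dispensed with RealTime-Glo reagents, incubated 5 h at 37 °C, then treated with compounds in DMSO for up to 40 h. Nonlytic NanoLuc luminescence reflecting viable cells was read at each stated time point.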
Assay [6] in a line: qHTS RealTime-Glo MT Cell Viability Assay in HEK293 cells - 24 hour (AID 1224886). Also: nearly all actives have a fitted effect of over 50% in size. Also: potency is read from the fitted curve at half-maximal effect. The procedure, abridged: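 HEK293 cells seeded with NanoLuc/prosubstrate reagent, rested 5 h at 37 C, then dosed and kept at 37 C up to 40 h. Nonlytic real-time luminescence from viable cells read at 0, 8, 16, 24, 32 and 40 h.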
Assay [7] in a line: qHTS RealTime-Glo MT Cell Viability Assay in HEK293 cells - 8 hour (AID 1224887). Also: nearly all actives have a fitted effect of over 50% in size. Also: potency is read from the fitted curve at half-maximal effect. The procedure, abridged: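 600 cells/well were plated with the nonlytic NanoLuc/prosubstrate reagent, pre-incubated 5 h, then given 23 nL of compound in DMSO. Incubation at 37 C for 40 h, with luminescence from viable-cell-reduced substrate read repeatedly from 0 h.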
The nature of assay [8]: A CellTox Green Cytotoxicity Assay to monitor cytotoxicity in HEK293 cells - 16 hour (AID 1224888). Also: nearly all actives have a fitted effect of over 35% in size. The essentials:
as §1

Assay [9] is described as follows: qHTS RealTime-Glo MT Cell Viability Assay in HepG2 cells - 0 hour (AID 1224889). Also: nearly all actives have a fitted effect of over 50% in size. The essentials:
as §3

Assay [10] is described as follows: A CellTox Green Cytotoxicity Assay to monitor cytotoxicity in HepG2 cells - 8 hour (AID 1224890). Also: nearly all actives have a fitted effect of over 45% in size. The essentials: as §2
Assay [11] can be described thus: qHTS assay to identify small molecule antagonists of the estrogen receptor alpha (ER-alpha) signaling pathway using the BG1 cell line in the presence of 0.1 nM 17-beta-estradiol - cell viability counter screen (AID 1259241). Also: nearly all actives have a fitted effect of over 40% in size. The procedure, abridged:
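Viability in VM7Luc4E2 cells after 22 hr compound exposure under 0.1 nM 17beta-estradiol stimulation, by CellTiter-Fluor.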

A short description of assay [12]: qHTS assay to identify small molecule antagonists of the androgen receptor (AR) signaling pathway using the MDA cell line in the presence of 0.5 nM R1881 - cell viability counter screen (AID 1259242). Also: nearly all actives have a fitted effect of over 45% in size. The procedure, abridged:
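MDA-kb2 cells (MMTV-luciferase, AR/GR responsive) were treated with compounds plus 0.5 nM R1881 (final) for 16 hr at 37C, 0% CO2. Viability was then read in the same wells as live-cell protease fluorescence (CellTiter-Fluor, 30 min).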

Assay [13] concerns the target Androgen receptor (Homo sapiens) (UniProt P10275). As to the kind of experiment: qHTS assay to identify small molecule antagonists of the androgen receptor (AR) signaling pathway using the MDA cell line in the presence of 0.5 nM R1881 (AID 1259243). Also: nearly all actives have a fitted effect of over 50% in size. Also: potency is read from the fitted curve at half-maximal effect. The essentials: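 MDA-kb2 cells (MMTV-luciferase, responsive to AR and GR) at 3,000/well, rested 5 h at 37C, 0% CO2, then given compounds plus 0.5 nM R1881 (final) for 16 hr. Luciferase read with ONE-Glo after 30 min at room temperature.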

Assay [14] has as its target Estrogen receptor (Homo sapiens) (UniProt P03372). As to the kind of experiment: qHTS assay to identify small molecule antagonists of the estrogen receptor alpha (ER-alpha) signaling pathway using the BG1 cell line in the presence of 0.1 nM 17-beta-estradiol (AID 1259244). Also: nearly all actives have a fitted effect of over 50% in size. Also: potency is read from the fitted curve at half-maximal effect. The essentials:
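VM7Luc4E2 cells (endogenous full-length ER-alpha, 4×ERE-luciferase), kept 5 days in phenol red-free, charcoal-stripped FBS medium; 4,000 cells/well. Compounds added with 0.1 nM (final) 17beta-estradiol, 22 hr at 37C; luminescence read with ONE-Glo after 30 min.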

A short description of assay [15]: qHTS assay to identify small molecule HDAC inhibitors (AID 1259364). Also: top concentration of the series differs between compounds; nearly all actives have a fitted effect of over 45% in size. The essentials: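 Wild-type HCT-116 cells, plated overnight at 37 C, exposed to compounds 2 hr at 37 C; luminogenic HDAC-Glo substrate then added 30 min at room temperature. Luminescence reports relative endogenous class I/II HDAC activity.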
A short description of assay [16]: qHTS assay to identify small molecule HDAC inhibitors - cell viability counter screen (AID 1259365). The essentials:
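Cytotoxicity was gauged in wild-type HCT-116 cells after a brief 2hr treatment with DMSO-dissolved compounds at 37C and 5% CO2, using CellTiter-Glo luminescence developed for 30min at room temperature.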

Assay [17] is described as follows: qHTS assay to identify small molecule agonists of the sonic hedgehog signaling (Shh) pathway - cell viability counter screen (AID 1259366). Also: nearly all actives have a fitted effect of over 50% in size. Also: potency is read from the fitted curve at half-maximal effect. The procedure, abridged: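 Stable Gli1-Luc NIH/3T3 clone, 2,000 cells/well. Compound exposure 24hr at 37C. Read-out: CellTiter-Fluor fluorescence.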
The nature of assay [18]: qHTS assay to identify small molecule antagonists of the sonic hedgehog signaling (Shh) pathway - cell viability counter screen (AID 1259367). Also: nearly all actives have a fitted effect of over 55% in size. Also: potency is read from the fitted curve at half-maximal effect. The procedure, abridged: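 NIH/3T3-derived Gli1-Luc reporter cells (2,000 per well) rested 4 hr at 37 C, then received DMSO compounds plus conditioned medium. After 23 hr of treatment, CellTiter-Fluor was added for 1 hr at 37C and fluorescence read.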

Assay [19] is described as follows: qHTS assay to identify small molecule agonists of the sonic hedgehog signaling (Shh) pathway (AID 1259368; calls by dose curve;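 also: NIH/3T3-derived 3T3Gli1-Luc cells carrying a stable Gli1-driven firefly luciferase reporter; series mostly up to about 92 µM; nearly all actives have a fitted effect of over 15% in size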). The procedure, abridged: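 NIH/3T3-derived 3T3Gli1-Luc cells with stably integrated Gli1-driven firefly luciferase, 2,000 cells/well, compounds added after 4 hr. Incubated 24 hr at 37C, 5% CO2; luminescence read after 30 min with luciferase reagent at room temperature.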

Eight compounds from PubChem BioAssay (Tox21) can be followed below.

Several values for one entry are separate records, joined by “and”; a condition that tells them apart may be missing. Equal values may be shown once. Inconclusive results are not listed. Activity calls are given as the source filed them. Unless noted, calls follow the shape of the dose curve; as a rule, active = well fitted curve in the direction sought with a large enough effect in the repeat runs; inconclusive = weak or mixed curves; inactive = no such curve, though single readings can be large; an effect the other way counts as inactive or inconclusive.

Estrogen receptor (Homo sapiens), sequence (P03372 whole entry, looked up): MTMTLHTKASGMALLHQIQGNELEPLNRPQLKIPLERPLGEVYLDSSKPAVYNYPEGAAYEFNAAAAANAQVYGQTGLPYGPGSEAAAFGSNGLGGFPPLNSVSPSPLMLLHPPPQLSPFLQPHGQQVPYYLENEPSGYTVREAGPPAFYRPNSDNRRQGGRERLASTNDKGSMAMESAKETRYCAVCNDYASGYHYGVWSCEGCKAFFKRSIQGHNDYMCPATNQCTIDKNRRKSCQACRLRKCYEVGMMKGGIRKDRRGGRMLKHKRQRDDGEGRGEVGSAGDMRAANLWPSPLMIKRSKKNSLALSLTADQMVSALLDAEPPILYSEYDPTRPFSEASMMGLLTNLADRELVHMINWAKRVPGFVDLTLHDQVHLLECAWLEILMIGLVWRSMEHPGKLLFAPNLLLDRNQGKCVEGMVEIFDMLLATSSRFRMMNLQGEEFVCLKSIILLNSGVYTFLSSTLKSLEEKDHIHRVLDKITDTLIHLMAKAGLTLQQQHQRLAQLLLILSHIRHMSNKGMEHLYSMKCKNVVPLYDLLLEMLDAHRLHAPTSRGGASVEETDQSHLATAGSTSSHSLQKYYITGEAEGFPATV
Androgen receptor (Homo sapiens), sequence (P10275 whole entry, looked up): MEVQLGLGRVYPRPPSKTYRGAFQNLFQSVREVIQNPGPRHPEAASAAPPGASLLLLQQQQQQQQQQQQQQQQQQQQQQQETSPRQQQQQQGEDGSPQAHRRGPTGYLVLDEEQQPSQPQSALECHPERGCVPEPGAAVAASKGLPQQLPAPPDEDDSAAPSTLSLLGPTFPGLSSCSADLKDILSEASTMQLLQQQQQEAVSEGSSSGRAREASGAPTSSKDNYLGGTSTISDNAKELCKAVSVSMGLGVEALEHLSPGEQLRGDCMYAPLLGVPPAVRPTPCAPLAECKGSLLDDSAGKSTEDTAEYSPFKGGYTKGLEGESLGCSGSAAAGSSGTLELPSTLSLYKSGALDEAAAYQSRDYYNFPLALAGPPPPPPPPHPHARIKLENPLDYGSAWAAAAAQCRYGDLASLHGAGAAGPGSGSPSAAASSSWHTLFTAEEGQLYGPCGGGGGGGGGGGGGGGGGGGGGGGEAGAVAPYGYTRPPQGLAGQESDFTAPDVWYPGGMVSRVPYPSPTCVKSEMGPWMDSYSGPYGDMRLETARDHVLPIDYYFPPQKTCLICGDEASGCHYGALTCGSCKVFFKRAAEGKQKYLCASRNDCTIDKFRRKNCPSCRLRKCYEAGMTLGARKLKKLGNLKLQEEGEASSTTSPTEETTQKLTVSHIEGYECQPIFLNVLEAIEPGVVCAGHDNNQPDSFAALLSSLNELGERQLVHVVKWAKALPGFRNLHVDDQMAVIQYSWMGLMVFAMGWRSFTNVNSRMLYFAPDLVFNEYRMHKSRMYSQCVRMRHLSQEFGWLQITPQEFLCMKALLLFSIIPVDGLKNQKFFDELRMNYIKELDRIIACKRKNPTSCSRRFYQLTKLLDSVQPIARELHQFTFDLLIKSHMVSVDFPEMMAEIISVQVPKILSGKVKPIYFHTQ

For the compound `C[C@H]1CCCC(=O)CCC/C=C/c2cc(O)cc(O)c2C(=O)O1`, the Potency result in [1], in assay [3], in assay [4], in assay [5], in assay [8] and in assay [10] was “inactive” throughout. Besides, the Potency entry in assay [12] and in assay [15] was “inactive” each time. Further, the outcome in assay [2], in assay [9], in assay [11] and in assay [16] was inactive. Also, the Potency is 33.4 µM (active) in assay [6]; 42.1 µM (active) in assay [7]; 20.9 µM (active) in assay [13]; 23.4 µM (active) and 25.2 µM (active) in assay [14]; 20.9 µM (active) in assay [17]; 23.4 µM (active) in assay [18].
With `CCNc1nc(Cl)nc(NC(C)(C)C)n1`, the Potency result in assay [1], in assay [3], in [4], in assay [5], in assay [6] and in assay [7] was “inactive” in each case. The Potency result in assay [8], in assay [10], in [12], in assay [13], in assay [14] and in assay [15] was “inactive” throughout. Further, the Potency result in assay [17] and in assay [18] was “inactive” in each case. Also, the compound was classed as inactive in assay [2], in assay [9], in assay [11] and in [16].
Take `COc1cc(CC(C)N)cc(OC)c1OC` (stereo not given): the Potency result in assay [1], in assay [3], in assay [4], in assay [5], in [6] and in [7] was “inactive” each time. For the same compound, the Potency entry in assay [8], in assay [10], in assay [12], in assay [14], in assay [15] and in assay [17] was “inactive” each time. In addition, the Potency entry in [18] is “inactive”. Also, the result in [2], in [9], in [11], in [16] and in [19] was inactive.
As to `OP(O)c1ccccc1`, the Potency result in assay [1], in [3], in [4], in assay [5], in [6] and in assay [7] was “inactive” in each case. The Potency result in [8], in [10], in assay [12], in [13], in assay [14] and in [15] was “inactive” throughout. Besides, the Potency entry in [17] and in assay [18] was “inactive” in each case. Moreover, the compound was called inactive in [2], in [9], in [11], in assay [16] and in assay [19].
For the compound `O=C(Cl)OCc1ccccc1`, the Potency entry in assay [1], in [3], in assay [4], in assay [5], in assay [6] and in assay [7] was “inactive” each time. In addition, the Potency entry in assay [8], in [10], in assay [12], in [14], in [15] and in assay [17] was “inactive” throughout. Also, the Potency entry in assay [18] is “inactive”. Also, the outcome in assay [2], in assay [9], in assay [11], in [16] and in [19] was inactive.
For `COc1ccc(CN2CCNCC2)c(OC)c1OC`, the Potency entry in [1], in assay [3], in assay [4], in assay [5], in assay [6] and in assay [7] was “inactive” throughout. The Potency entry in [8], in assay [10], in assay [12], in [14], in assay [15] and in [17] was “inactive” throughout. Besides, the Potency result in assay [18] is “inactive”. In addition, the call in [2], in [9], in [11], in assay [16] and in [19] was inactive.
As for `CC(C)(N)Cc1ccccc1Cl`, the Potency entry in assay [1], in [3], in assay [4], in assay [5], in assay [6] and in assay [7] was “inactive” each time. Also, the Potency result in assay [8], in assay [10], in assay [12], in [13], in [14] and in assay [15] was “inactive” each time. Further, the Potency entry in assay [17] and in [18] was “inactive” in each case. In addition, the outcome in [2], in [9], in assay [11] and in [16] was inactive.
In the case of `NCCOS(=O)(=O)O`, the Potency entry in [1], in assay [3], in [4], in [5], in assay [6] and in assay [7] was “inactive” in each case. In addition, the Potency entry in [8], in assay [10], in assay [12], in assay [14], in [15] and in assay [17] was “inactive” each time. In addition, the Potency result in assay [18] is “inactive”. The compound was called inactive in assay [2], in [9], in [11], in assay [16] and in assay [19].
